Reference: PMC12820563, “FoxP3 forms a head-to-head dimer in vivo and stabilizes its multimerization on adjacent microsatellites”
In all, about 16,000 sequences were measured (“rpm ratio (pull-down/input)”: median about 0.94, highest 2% from about 1.7 on). The sample holds the highest values, similar sequences and a random draw of the others, so the mix is not that of the screen.

Target: T1, MBP-FoxP1dN (Mus musculus, UniProt P58462 326-579)
T1 sequence: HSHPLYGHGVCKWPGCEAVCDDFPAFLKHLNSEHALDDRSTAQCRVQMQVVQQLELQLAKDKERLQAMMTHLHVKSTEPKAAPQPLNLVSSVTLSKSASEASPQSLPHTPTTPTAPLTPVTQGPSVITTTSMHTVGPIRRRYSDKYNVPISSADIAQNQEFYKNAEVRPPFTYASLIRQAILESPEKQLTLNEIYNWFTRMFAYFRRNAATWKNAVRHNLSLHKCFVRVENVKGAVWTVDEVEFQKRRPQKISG
Experiment: PD-seq (MBP pull-down with sequencing); 20 mM Tris-HCl pH 7.5, 100 mM NaCl, 1.5 mM MgCl2, 0.4 uM protein, 0.1 uM dsDNA library, 30 min, room temperature, amylose pull-down; high values mean tight binding
Conditions: protein: recombinant; tags: His6-MBP; chain copies: 2; dsDNA, one strand shown
In short: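 A degenerate double-stranded DNA library, filled in with Klenow, was added at 0.1 µM to 0.4 µM His6-MBP-tagged mouse FoxP3 or FoxP1 fragment lacking the N-terminus, expressed in E. coli. Incubation lasted 30 min at room temperature in Tris pH 7.5 buffer with NaCl and MgCl2, after which complexes were collected on amylose resin, washed three times, digested with proteinase K to free the DNA, barcoded by PCR and sequenced by Illumina. Binding is the pooled-replicate reads-per-million enrichment of pull-down over input.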

Sequence | binding signal
GATGATTGTTCTCCCAGCTGATGAATTCCTAGGTTCGAGTAAACAAATTTTCCTAATCTTTCTGTTCAAGCGCCATCTAC | 0.762 RPM ratio (pull-down/input)
GATGATTGTTCTCCCAGCTGATGAATTCATCGGATCGAGTAAACAAATTTTCCTAATCTTTCTGTTCAAGCGCCATCTAC | 0.838 RPM ratio (pull-down/input)
GATGATTGTTCTCCCAGCTGATGAATTGTTTTTGTCGAGTAAACAAATTTTCCTAATCTTTCTGTTCAAGCGCCATCTAC | 2.31 RPM ratio (pull-down/input)
GATGATTGTTCTCCCAGCTGATGAATTTGGTTGGTCGAGTAAACAAATTTTCCTAATCTTTCTGTTCAAGCGCCATCTAC | 0.868 RPM ratio (pull-down/input)
GATGATTGTTCTCCCAGCTGATGAATTGTGTTGGTCGAGTAAACAAATTTTCCTAATCTTTCTGTTCAAGCGCCATCTAC | 1.92 RPM ratio (pull-down/input)
GATGATTGTTCTCCCAGCTGATGAATTTGGTGTGTCGAGTAAACAAATTTTCCTAATCTTTCTGTTCAAGCGCCATCTAC | 1 RPM ratio (pull-down/input)
GATGATTGTTCTCCCAGCTGATGAATTTAGTTTTTCGAGTAAACAAATTTTCCTAATCTTTCTGTTCAAGCGCCATCTAC | 1.19 RPM ratio (pull-down/input)
GATGATTGTTCTCCCAGCTGATGAATTCCCGCTTTCGAGTAAACAAATTTTCCTAATCTTTCTGTTCAAGCGCCATCTAC | 0.937 RPM ratio (pull-down/input)
GATGATTGTTCTCCCAGCTGATGAATTGGTTGTGTCGAGTAAACAAATTTTCCTAATCTTTCTGTTCAAGCGCCATCTAC | 1.2 RPM ratio (pull-down/input)
GATGATTGTTCTCCCAGCTGATGAATTTGTTTCGTCGAGTAAACAAATTTTCCTAATCTTTCTGTTCAAGCGCCATCTAC | 1.3 RPM ratio (pull-down/input)
GATGATTGTTCTCCCAGCTGATGAATTTGATGTTTCGAGTAAACAAATTTTCCTAATCTTTCTGTTCAAGCGCCATCTAC | 1.16 RPM ratio (pull-down/input)
GATGATTGTTCTCCCAGCTGATGAATTCCGTGTTTCGAGTAAACAAATTTTCCTAATCTTTCTGTTCAAGCGCCATCTAC | 0.891 RPM ratio (pull-down/input)
GATGATTGTTCTCCCAGCTGATGAATTATTGGCTTCGAGTAAACAAATTTTCCTAATCTTTCTGTTCAAGCGCCATCTAC | 1.1 RPM ratio (pull-down/input)
GATGATTGTTCTCCCAGCTGATGAATTATGTTGTTCGAGTAAACAAATTTTCCTAATCTTTCTGTTCAAGCGCCATCTAC | 2.67 RPM ratio (pull-down/input)
GATGATTGTTCTCCCAGCTGATGAATTTGTAAGATCGAGTAAACAAATTTTCCTAATCTTTCTGTTCAAGCGCCATCTAC | 1.09 RPM ratio (pull-down/input)
GATGATTGTTCTCCCAGCTGATGAATTTATTTATTCGAGTAAACAAATTTTCCTAATCTTTCTGTTCAAGCGCCATCTAC | 2.17 RPM ratio (pull-down/input)

Sequence | binding signal
GATGATTGTTCTCCCAGCTGATGAATTTGAAATCTCGAGTAAACAAATTTTCCTAATCTTTCTGTTCAAGCGCCATCTAC | 0.737 RPM ratio (pull-down/input)
GATGATTGTTCTCCCAGCTGATGAATTATGGCAATCGAGTAAACAAATTTTCCTAATCTTTCTGTTCAAGCGCCATCTAC | 1.23 RPM ratio (pull-down/input)
GATGATTGTTCTCCCAGCTGATGAATTGGACGTGTCGAGTAAACAAATTTTCCTAATCTTTCTGTTCAAGCGCCATCTAC | 0.855 RPM ratio (pull-down/input)
GATGATTGTTCTCCCAGCTGATGAATTATGTGAATCGAGTAAACAAATTTTCCTAATCTTTCTGTTCAAGCGCCATCTAC | 1.14 RPM ratio (pull-down/input)
GATGATTGTTCTCCCAGCTGATGAATTATATAAATCGAGTAAACAAATTTTCCTAATCTTTCTGTTCAAGCGCCATCTAC | 1.16 RPM ratio (pull-down/input)
GATGATTGTTCTCCCAGCTGATGAATTACGATAGTCGAGTAAACAAATTTTCCTAATCTTTCTGTTCAAGCGCCATCTAC | 1.01 RPM ratio (pull-down/input)
GATGATTGTTCTCCCAGCTGATGAATTAAGTGTATCGAGTAAACAAATTTTCCTAATCTTTCTGTTCAAGCGCCATCTAC | 1.28 RPM ratio (pull-down/input)
GATGATTGTTCTCCCAGCTGATGAATTAAATATTTCGAGTAAACAAATTTTCCTAATCTTTCTGTTCAAGCGCCATCTAC | 1.14 RPM ratio (pull-down/input)
GATGATTGTTCTCCCAGCTGATGAATTTTTTAGATCGAGTAAACAAATTTTCCTAATCTTTCTGTTCAAGCGCCATCTAC | 0.923 RPM ratio (pull-down/input)
GATGATTGTTCTCCCAGCTGATGAATTGATTGTGTCGAGTAAACAAATTTTCCTAATCTTTCTGTTCAAGCGCCATCTAC | 1.35 RPM ratio (pull-down/input)
GATGATTGTTCTCCCAGCTGATGAATTCAAGCTCTCGAGTAAACAAATTTTCCTAATCTTTCTGTTCAAGCGCCATCTAC | 0.854 RPM ratio (pull-down/input)
GATGATTGTTCTCCCAGCTGATGAATTGATTTGATCGAGTAAACAAATTTTCCTAATCTTTCTGTTCAAGCGCCATCTAC | 1.07 RPM ratio (pull-down/input)
GATGATTGTTCTCCCAGCTGATGAATTCAGTCTATCGAGTAAACAAATTTTCCTAATCTTTCTGTTCAAGCGCCATCTAC | 0.905 RPM ratio (pull-down/input)
GATGATTGTTCTCCCAGCTGATGAATTAAGTTGATCGAGTAAACAAATTTTCCTAATCTTTCTGTTCAAGCGCCATCTAC | 1.17 RPM ratio (pull-down/input)
GATGATTGTTCTCCCAGCTGATGAATTCATCGTGTCGAGTAAACAAATTTTCCTAATCTTTCTGTTCAAGCGCCATCTAC | 0.891 RPM ratio (pull-down/input)
